# Where two headings read alike, the source gives them in different places.
# Columns and labels:
# Design in all cases: species or system human, MV4-11 + K-562 + COLO205 + SK-N-BE2 + OVCAR-8
# MAP2K1 = conditions: read-out: apparent Kd; compound concentrations: 100 nM and 1000 nM (sheet 'Samples'), CATDS: 0.27931983910668101; n = 1
# MAPK11 = conditions: read-out: apparent Kd, n = 1
# RET = conditions: read-out: apparent Kd; compound concentrations: 100 nM and 1000 nM (sheet 'Samples'), CATDS: 0.41481657466373201; n = 1
# MAPK10 = conditions: read-out: apparent Kd, n = 1
# MAPK14 = conditions: read-out: apparent Kd, n = 1
# MAPK8 = conditions: read-out: apparent Kd, n = 1
# MAPK9 = conditions: read-out: apparent Kd, n = 1
# MAPKAPK2 = conditions: read-out: apparent Kd, n = 1
# NLK = conditions: read-out: apparent Kd, compound concentrations: 100 nM and 1000 nM (sheet 'Samples'), n = 1
# PIP4K2C = conditions: read-out: apparent Kd; compound concentrations: 100 nM and 1000 nM (sheet 'Samples'), CATDS: 7.7645763885448402E-2; n = 1
# MAP3K1 = conditions: read-out: apparent Kd; compound concentrations:100 nM and 1000 nM (sheet 'Samples'); n = 1
# LIMK1 = conditions: read-out: apparent Kd; compound concentrations: 100 nM and 1000 nM (sheet 'Samples'), CATDS: 0.71485033586555802; n = 1
# LIMK2 = conditions: read-out: apparent Kd; compound concentrations: 100 nM and 1000 nM (sheet 'Samples'), CATDS: 0.38445187661018698; n = 1
# NQO2 = conditions: read-out: apparent Kd; compound concentrations:100 nM and 1000 nM (sheet 'Samples'); n = 1
# TGFBR1 = conditions: read-out: apparent Kd, n = 1
# TGFBR2 = conditions: read-out: apparent Kd, n = 1
# RIPK2 = conditions: read-out: apparent Kd, n = 1
# RIPK3 = conditions: read-out: apparent Kd; compound concentrations: 100 nM and 1000 nM (sheet 'Samples'), CATDS: 0.12404115210191501; n = 1
# STK16 = conditions: read-out: apparent Kd; compound concentrations: 100 nM and 1000 nM (sheet 'Samples'), CATDS: 0.11776221232306; n = 1
# TESK2 = conditions: read-out: apparent Kd; compound concentrations: 100 nM and 1000 nM (sheet 'Samples'), CATDS: 0.123939134013601; n = 1
# PHKG2 = conditions: read-out: apparent Kd; compound concentrations:100 nM and 1000 nM (sheet 'Samples'); n = 1
# PIM2 = conditions: read-out: apparent Kd; compound concentrations:100 nM and 1000 nM (sheet 'Samples'); n = 1
# PIM3 = conditions: read-out: apparent Kd; compound concentrations:100 nM and 1000 nM (sheet 'Samples'); n = 1
# PKN3 = conditions: read-out: apparent Kd; compound concentrations:100 nM and 1000 nM (sheet 'Samples'); n = 1
# MTHFD1 = conditions: read-out: apparent Kd; compound concentrations:100 nM and 1000 nM (sheet 'Samples'); n = 1
# MDN1 = conditions: read-out: apparent Kd; compound concentrations: 100 nM and 1000 nM (sheet 'Samples'), CATDS: 0.24349694063925101; n = 1
# PIK3C3 = conditions: read-out: apparent Kd; compound concentrations: 100 nM and 1000 nM (sheet 'Samples'), CATDS: 0.27915457125427801; n = 1
# RIOK2 = conditions: read-out: apparent Kd; compound concentrations: 100 nM and 1000 nM (sheet 'Samples'), CATDS: 0.23086501182720201; n = 1
# [1] = compound concentrations:100 nM and 1000 nM (sheet 'Samples')
smiles,measurement,setting,value
COc1cc2c(Nc3cccc(NC(=O)c4ccccc4)c3)ncnc2cc1OCCCN1CCOCC1 [GSK223810A],potency estimated from few doses,MAP2K1,2310 nM
same,potency estimated from few doses,"MAPK11; compound concentrations: 100 nM and 1000 nM (sheet 'Samples'), CATDS: 0.33231746948784902",1550 nM
same,potency estimated from few doses,RET,1030 nM
CC(C)(O)Cn1c(=O)c(Oc2ccc(F)cc2F)cc2cnc(NC3CCOCC3)nc21 [RO5036558-000],potency estimated from few doses,"MAPK10; compound concentrations: 100 nM and 1000 nM (sheet 'Samples'), CATDS: 0.17874550909650799",71.4 nM
same,potency estimated from few doses,"MAPK11; compound concentrations: 100 nM and 1000 nM (sheet 'Samples'), CATDS: 7.7724815915961296E-2",1370 nM
same,potency estimated from few doses,"MAPK14; compound concentrations: 100 nM and 1000 nM (sheet 'Samples'), CATDS: 0.32550592526208599",24.8 nM
same,potency estimated from few doses,"MAPK8; compound concentrations: 100 nM and 1000 nM (sheet 'Samples'), CATDS: 9.0808472598726403E-2",578 nM
same,potency estimated from few doses,"MAPK9; compound concentrations: 100 nM and 1000 nM (sheet 'Samples'), CATDS: 0.14012416738293099",127 nM
same,potency estimated from few doses,"MAPKAPK2; compound concentrations: 100 nM and 1000 nM (sheet 'Samples'), CATDS: 0.240899887861172",40.4 nM
same,potency estimated from few doses,NLK; CATDS: 0.137200771005723,134 nM
same,potency estimated from few doses,PIP4K2C,1380 nM
C[C@@H](Oc1cc(-n2cnc3ccc(-c4ccncc4)cc32)sc1C(N)=O)c1ccccc1Cl [GSK483724A],potency estimated from few doses,MAP3K1,1840 nM
N#CCn1c(=O)c(Oc2ccc(F)cc2F)cc2cnc(NC3CCOCC3)nc21 [RO5040027-000],potency estimated from few doses,MAPK10; [1],45.1 nM
same,potency estimated from few doses,MAPK11; [1],146 nM
same,potency estimated from few doses,MAPK14; [1],3.79 nM
same,potency estimated from few doses,MAPK8; [1],523 nM
same,potency estimated from few doses,MAPK9; [1],146 nM
same,potency estimated from few doses,MAPKAPK2; [1],3.65 nM
CCCCN(Cc1ccccc1)C(=O)c1ccc(S(=O)(=O)Nc2ccccc2)cc1 [TH257],potency estimated from few doses,LIMK1,578 nM
same,potency estimated from few doses,LIMK2,2320 nM
Nc1c(C(=O)c2cccc(C#CCO)c2)cnn1-c1ccc(F)cc1 [RO1153836-000],potency estimated from few doses,"MAPK11; compound concentrations: 100 nM and 1000 nM (sheet 'Samples'), CATDS: 1",591 nM
Cc1ccc(-c2cc(-c3c[nH]nc3-c3ccccn3)ccn2)cc1 [GW684088X],potency estimated from few doses,NQO2,741 nM
same,potency estimated from few doses,TGFBR1; [1],490 nM
same,potency estimated from few doses,TGFBR2; [1],2230 nM
Cc1cc(-c2cnc(N)c3c(-c4ccc5scnc5c4)csc23)n(C)n1 [GSK843],potency estimated from few doses,NLK; CATDS: 0.25956792289458103,168 nM
same,potency estimated from few doses,"RIPK2; compound concentrations: 100 nM and 1000 nM (sheet 'Samples'), CATDS: 0.78129176750212304",15.6 nM
same,potency estimated from few doses,RIPK3,1430 nM
same,potency estimated from few doses,STK16,1750 nM
same,potency estimated from few doses,TESK2,1430 nM
same,potency estimated from few doses,"TGFBR2; compound concentrations: 100 nM and 1000 nM (sheet 'Samples'), CATDS: 0.16011510960484199",616 nM
COc1cccc(-c2nc(-c3ccccc3)[nH]c2-c2ccncc2)c1 [SB-610250],potency estimated from few doses,MAPK14; [1],1050 nM
same,potency estimated from few doses,MAPKAPK2; [1],1480 nM
same,potency estimated from few doses,NQO2,131 nM
same,potency estimated from few doses,PHKG2,2340 nM
same,potency estimated from few doses,PIM2,1940 nM
same,potency estimated from few doses,PIM3,1430 nM
same,potency estimated from few doses,PKN3,1320 nM
same,potency estimated from few doses,RIPK2; [1],204 nM
CCNC(=O)[C@@H]1CCCN2C(=O)CC[C@H](NC(=O)[C@H](Cc3ccc(OP(=O)(O)O)cc3)NC(C)=O)C(=O)N12 [RO0325851-000],potency estimated from few doses,MTHFD1,1840 nM
COc1cccc(-c2cc(-c3c[nH]nc3-c3ccccn3)ccn2)c1 [GW680338X],potency estimated from few doses,NQO2,424 nM
Nc1nc(-c2nccs2)c(-c2ccnc3ccccc23)s1 [GW693542X],potency estimated from few doses,MDN1,1860 nM
same,potency estimated from few doses,PIK3C3,1430 nM
same,potency estimated from few doses,RIOK2,2090 nM
same,potency estimated from few doses,"TGFBR1; compound concentrations: 100 nM and 1000 nM (sheet 'Samples'), CATDS: 0.25129467412206702",1750 nM

# — publication PMC11062922 (Nature Chemical Biology, 2023)
